Rows were chosen to be rich in hits. Some 8.5% of all compounds tested hit in one or more screens of this group.
FBPA coupling cs = counter-screen for Giardia aldolase inhibitors: coupling enzyme system; coupling enzyme system counterscreen, AmpLite Red fluorescence; 290,000 tested, 0.67% active; activity change, negative = inhibition, % at 58.2 µM, hits read low; AID 2472; in the data active = activity change below about -30%
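Counterscreen lacking aldolase: glyceraldehyde-3-phosphate coupling-enzyme reagent preincubated 10 min at RT with compound (at 57.5 uM final), then substrate/coupling system with AmpLite Red added; fluorescence read at 525/598 nm after 20 min RT.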
KDM4E inh = inhibitors of human JMJD2E histone demethylase; B2RXH2; JMJD2E catalytic domain, FDH-coupled NADH fluorescence (FDH is formaldehyde dehydrogenase); Potency, µM (top dose mostly 57.1 µM), for the others: top-dose activity change, negative = inhibition, hits mostly inhibitors; 230,000 tested, 1.6% active; active = well fitted inhibition curve with a large enough effect, not every such curve was filed as active; inconclusive = small, poorly fitted or top-dose-only effect, or another doubt; inactive = no such curve, though single readings can be large or run the other way;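 also: potency is read from the fitted curve at half-maximal effect; 0% = wells with enzyme and -100% = buffer wells without enzyme; nearly all actives have a fitted effect of over 50% in size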
Target sequence (B2RXH2 1-337 limits assumed): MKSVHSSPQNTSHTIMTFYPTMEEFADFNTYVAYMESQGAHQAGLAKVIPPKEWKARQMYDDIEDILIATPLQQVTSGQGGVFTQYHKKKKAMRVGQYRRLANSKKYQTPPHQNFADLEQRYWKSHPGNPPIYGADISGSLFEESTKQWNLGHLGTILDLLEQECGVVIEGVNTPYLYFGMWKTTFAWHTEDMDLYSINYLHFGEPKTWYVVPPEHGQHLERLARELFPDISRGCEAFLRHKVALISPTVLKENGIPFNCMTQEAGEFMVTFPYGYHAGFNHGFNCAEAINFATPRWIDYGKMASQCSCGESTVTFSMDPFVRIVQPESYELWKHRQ
Sfp inh = Sfp phosphopantetheinyl transferase inhibition; AID 1490; Biochemical Sfp PPTase activity, qHTS; 310,000 tested, 3.5% active; Potency, µM, for the others: largest response in the series, negative = inhibition, hits mostly inhibitors; Q9F4F7;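 also: the enzyme is Sfp with the accession as filed and its product quenches rhodamine fluorescence; potency is read from the fitted curve at half-maximal effect; 0% = enzyme reaction without inhibitor and -100% = no enzyme wells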
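Reaction rates are the 30-min fluorescence difference (ex 525, em 598 nm) in wells containing 15 nM Sfp, 5 uM rhodamine-CoA and 12.5 uM BHQ-2-YbbR at pH 7.6 with 10 mM MgCl2.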
ALDH1A1 block = inhibitors of human aldehyde dehydrogenase 1A1. P00352. Purified ALDH1A1, NADH fluorescence, propionaldehyde substrate. Potency, µM (highest dose often 75.3 µM), without a hit: top-dose activity, negative = inhibition, hits mostly inhibitors. 220,000 tested, 7.3% active; active = well fitted inhibition curve with a large enough effect, not every such curve was filed as active; inconclusive = small, poorly fitted or top-dose-only effect, or another doubt; inactive = no such curve, though single readings can be large or run the other way;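 also: potency is read from the fitted curve at half-maximal effect; plate controls were no enzyme wells and a reference inhibitor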
NPSR antag = antagonists of human neuropeptide S receptor cAMP signaling; Q6W5P4; CHO-NPSR cells, cAMP TR-FRET, antagonist mode; Potency, µM (doses to about 38.3 µM), without a hit: at the top dose activity change, negative = inhibition, usual class: inhibitors; 220,000 tested, 1% active; AID 1461; also: potency is read from the fitted curve at half-maximal effect; nearly all actives have a fitted effect of over 50% in size
RGS12 GoLoco inh = blocks human Gai1 binding to RGS12 GoLoco peptide, red readout. Gai1:RGS12 GoLoco peptide FP, rhodamine, 10 min. P63096. AID 880. 230,000 tested, 0.44% active. Potency, µM (highest dose often 61.6 µM), for inactives: top-dose activity, negative = inhibition, actives largely listed as inhibitors; active = well fitted inhibition curve with a large enough effect, not every such curve was filed as active; inactive = no such curve, though single readings can be large or run the other way; also: potency is read from the fitted curve at half-maximal effect; nearly all actives have a fitted effect of over 30% in size
Target sequence (P63096 whole entry, looked up): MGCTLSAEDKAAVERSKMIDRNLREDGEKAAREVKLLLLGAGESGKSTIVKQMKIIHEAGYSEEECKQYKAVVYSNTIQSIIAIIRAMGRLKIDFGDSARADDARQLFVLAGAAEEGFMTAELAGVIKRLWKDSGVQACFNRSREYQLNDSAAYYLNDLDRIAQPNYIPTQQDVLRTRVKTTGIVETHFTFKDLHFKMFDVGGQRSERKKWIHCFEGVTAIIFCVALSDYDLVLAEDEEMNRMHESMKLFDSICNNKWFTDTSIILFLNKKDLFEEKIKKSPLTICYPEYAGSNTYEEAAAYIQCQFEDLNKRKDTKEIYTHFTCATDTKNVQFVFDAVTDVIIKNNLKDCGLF
An asterisk follows results filed as active; [ ] = remark or other dose. Unless noted, calls follow the shape of the dose curve; as a rule, active = well fitted curve in the direction sought with a large enough effect; inconclusive = small, poorly fitted or top-dose-only effect, or another doubt; inactive = no such curve, though single readings can be large; an effect the other way counts as inactive or inconclusive. Unless noted, % is scaled to controls: 0 for no effect and ±100 for the full control effect.

For COc1ccc(N2CC(C(=O)N3CCN(c4ccccc4F)CC3)CC2=O)cc1 (stereo not drawn) the results were FBPA coupling cs 6.4 and Sfp inh 18.7%.
For COc1cc(CN2CCNC(=O)C2CC(=O)N(C)Cc2cccnc2)cc(OC)c1 (stereo not drawn) the results were FBPA coupling cs 0.4, KDM4E inh -11.6%, Sfp inh 15.3%, ALDH1A1 block -0.4%, NPSR antag -8.9% and RGS12 GoLoco inh 3.6%.
Screening Cc1cccc(/C=C(\C(=O)C(=O)O)c2ccc3ccccc3n2)c1 returned FBPA coupling cs 4.1, KDM4E inh inconclusive, Sfp inh -3.3%, ALDH1A1 block 7.94µM*, NPSR antag -10.8% and RGS12 GoLoco inh -11.3%.
For CC(C)c1ccc(/C=C/C(=O)NC(=S)Nc2ccc(CN3CCOCC3)cc2)cc1 the results were FBPA coupling cs -3.3, KDM4E inh 0.6%, Sfp inh 3.6%, ALDH1A1 block inconclusive, NPSR antag -21.0% and RGS12 GoLoco inh 8.7%.
CCOC(=O)c1cc(-c2ccco2)nn1-c1ccc(C)cc1 was read as FBPA coupling cs -0.2, KDM4E inh -13.4%, Sfp inh inconclusive, ALDH1A1 block 14.1µM*, NPSR antag -12.2% and RGS12 GoLoco inh 19.6%.
O=C(NC(=S)Nc1cccc2c(O)cccc12)c1ccco1 was read as FBPA coupling cs -3.5 and Sfp inh 50.1µM*.
`CC1Oc2ccccc2OC1(O)c1ccc2ccccc2n1` (stereo not drawn) gave FBPA coupling cs 1.5, KDM4E inh -0.5%, Sfp inh 9.5%, ALDH1A1 block 8.0%, NPSR antag -2.6% and RGS12 GoLoco inh -0.2%.
`Cc1cc(C2N=C(N)Nc3nc4ccccc4n32)c(C)n1-c1ccccc1Cl` (stereo not drawn) gave FBPA coupling cs -4.7, KDM4E inh 2.7%, Sfp inh 2.82µM*, ALDH1A1 block 1.12µM*, NPSR antag -7.7%[46.1 µM] and RGS12 GoLoco inh -4.2%.
For CC(=O)c1cccc(NC(=O)C2CC(=O)N(c3cccc(C)c3C)C2)c1 (stereo not drawn) the results were FBPA coupling cs 0.1, KDM4E inh 5.7%, Sfp inh 9.5%, ALDH1A1 block 5.01µM*, NPSR antag -1.4%[46.1 µM] and RGS12 GoLoco inh 2.5%.
Screening COc1ccccc1CNC(=O)[C@H](C)NC(=O)C1CCN(C(=O)[C@@H](N)C(C)C)CC1 returned FBPA coupling cs 0.2 and Sfp inh 6.0%.
CCOC(=O)c1cc(C(C)(C)C)nc(SC)c1C#N was read as FBPA coupling cs 5.3, KDM4E inh -5.9%, Sfp inh -2.7%, ALDH1A1 block -0.7%, NPSR antag 16.2% and RGS12 GoLoco inh 10.7%.
Screening C=CCSC1=N/C(=C\c2ccc3c(c2)OCO3)C(=O)S1 returned FBPA coupling cs 4.1, KDM4E inh -3.4%, Sfp inh -17.1%, ALDH1A1 block -9.4%, NPSR antag -7.3%[46.1 µM] and RGS12 GoLoco inh 2.5%.
Screening c1ccc(C2[C@H]3CN(CC4CCCCC4)[C@H](c4ccccc4)C34CC2(c2cccnc2)C4)cc1 (stereo partly drawn) returned FBPA coupling cs 2.6, KDM4E inh -14.5%, Sfp inh -4.0%, ALDH1A1 block inconclusive, NPSR antag -53.5% and RGS12 GoLoco inh 4.1%.
Screening COc1cccc(CNC(=O)CN2C(=O)CC(c3ccccc3)=Nc3ccccc32)c1 returned FBPA coupling cs 4.4, KDM4E inh 15.2%, Sfp inh 8.6%, ALDH1A1 block 35.5µM*, NPSR antag 16.6% and RGS12 GoLoco inh 11.0%.
`C/C(=C\C[Si](C)(C)C)CC[C@H](O)C1=CCCCC1=O` gave FBPA coupling cs -1.1, KDM4E inh 0.3%, Sfp inh 9.0%, ALDH1A1 block 5.9% and RGS12 GoLoco inh 0.5%.
`CC(C)(C)c1cc(C(=O)NNC(=O)c2ccc(Cl)cc2)no1` gave FBPA coupling cs 9.3, KDM4E inh -1.2%, Sfp inh 11.3%, ALDH1A1 block inconclusive, NPSR antag -6.1% and RGS12 GoLoco inh 5.6%.
For O=C(O)CC1(CC(=O)Nc2ccc(Oc3cccc(C(F)(F)F)c3)nc2)CCCC1 the results were FBPA coupling cs 1.2, KDM4E inh -2.5%, Sfp inh 13.7%, ALDH1A1 block 7.94µM*, NPSR antag 32.8% and RGS12 GoLoco inh -8.7%.
COc1ccc(C)cc1-n1nnnc1SCC(=O)c1ccc2c(c1)OCCO2 was read as FBPA coupling cs -1.5, KDM4E inh -1.8%, Sfp inh -6.6%, ALDH1A1 block 11.2µM*, NPSR antag -29.6%[46.1 µM] and RGS12 GoLoco inh 3.1%.
`COc1ccc2cc(CN(CC3CCCO3)C(=S)NCc3ccco3)c(=O)[nH]c2c1` (stereo not drawn) gave FBPA coupling cs -7.3, KDM4E inh inconclusive, Sfp inh -25.6%, ALDH1A1 block 3.55µM*, NPSR antag 29.8% and RGS12 GoLoco inh 18.6%.
For O=C(CCSc1ccc(Cl)cc1)NN=C1CCCCCC1 the results were FBPA coupling cs 1.6, KDM4E inh 3.7%, Sfp inh 9.0%, ALDH1A1 block 11.2µM*, NPSR antag -3.8% and RGS12 GoLoco inh -5.0%.
For Cc1ccc(C(c2cc(Cl)c3cccnc3c2O)N2CCN(C)CC2)cc1 (stereo not drawn) the results were FBPA coupling cs -4.5 and Sfp inh 35.5µM*.
`COCC(C)NC(=O)CSc1nc(-c2ccccc2)c(-c2ccccc2)o1` (stereo not drawn) gave FBPA coupling cs 8.1, KDM4E inh 41.9%, Sfp inh -15.1%, ALDH1A1 block -3.4%, NPSR antag -21.8%[46.1 µM] and RGS12 GoLoco inh -0.3%.
Screening CC(=O)c1ccc(-c2cc(C3C4C=CCC(C)C4C(=O)N3Cc3ccccc3)ccc2F)cc1 (stereo not drawn) returned FBPA coupling cs -1.2 and Sfp inh -16.3%.
For Oc1c(Br)cc(Br)cc1CNc1cccc2cccnc12 the results were FBPA coupling cs -29.1 and Sfp inh 39.8µM*.
For Cc1ccc(C(=O)c2sc3nsc(C)c3c2N)cc1 the results were FBPA coupling cs 5.7, KDM4E inh 0.2%, Sfp inh -6.1%, ALDH1A1 block 14.1µM*, NPSR antag inconclusive and RGS12 GoLoco inh -27.8%.
Screening COc1cc(N=C2C(=O)N3CCCc4cccc2c43)cc(OC)c1 returned FBPA coupling cs -2.0, KDM4E inh -3.4%, Sfp inh -0.3%, ALDH1A1 block 0.631µM*, NPSR antag 5.2% and RGS12 GoLoco inh 2.9%.
Screening CCOC(=O)/C(C#N)=C\C1=C(N2CCCC2)CC(C)(C)OC1 returned FBPA coupling cs 1.8, KDM4E inh inconclusive, Sfp inh -13.3%, ALDH1A1 block 14.1µM*, NPSR antag -9.4%[46.1 µM] and RGS12 GoLoco inh 2.9%.
Screening COCc1ccc(CN2CCCC(CO)(Cc3cccc(Cl)c3)C2)o1 (stereo not drawn) returned FBPA coupling cs 1.1, KDM4E inh 0.8%, Sfp inh 8.4%, ALDH1A1 block 8.91µM*, NPSR antag 4.7% and RGS12 GoLoco inh -1.6%.

Source: PubChem (National Center for Advancing Translational Sciences (NCATS))
